Assay results: ChEMBL document CHEMBL3988442, “University of Dundee, Small-Polar-MMV Screening Library” (2021)
Several values for one entry are separate records, joined by “and”; a condition that tells them apart may be missing. Equal values may be shown once. Among all 34,000 compounds or so, about 290 (0.85%) showed an effect of 50% or more. Only a selection was taken, and strong results are over-represented in it overall.

Tested on: Plasmodium falciparum
Assay: Plasmodium falciparum sporozoite viability assay
Type: functional, organism-based
Parameters: scale not given: in the data most compounds retested in dose-response had high values

Structure (SMILES) | Percent Effect [%] | Percent Effect (10 mM as filed; unlikely as a test dose)
COc1ccc2cc(C(=O)N3CCCC3Cn3cc(C)cn3)[nH]c2c1 (stereo not given) | -1.066 | 
CCn1c(N)nc2cc(C(=O)NCCc3ccccc3F)cnc21 |  | 83.82% and 65.98%
O=C(CC1CC1)N1CCc2ncc(Cn3cncn3)n2CC1.O=C(O)C(F)(F)F | 2.491 | 
Cc1nc2c(c(NCCc3nccs3)n1)CCN(CC1CC1)CC2 | -1.253 | 
Cc1cc(C)c(S(=O)(=O)NCCC(=O)NCc2ccoc2)c(C)c1 | -16.91 | 
CN1CCOC(C(=O)Nc2ccc3c(c2)nc(C2CC2)n3C)C1 (stereo not given) |  | -13.44% and -13.85%
COc1ccc(-c2noc(-c3ccc(N4CCC[C@H]4CO)nc3)n2)cc1 |  | 49.77% and 66.78% and 41.57%
FC(F)(F)Oc1ccc(-c2noc([C@@H]3Cc4nc[nH]c4CN3)n2)cc1 |  | 93.02% and 93.75%
CC(C)(C)c1ncc(C(=O)NCCSc2ccccn2)c(O)n1 |  | 98% and 98.19%
COCC1CC2(CCN(c3cccc(C)n3)CC2)CN1c1ncccn1.O=C(O)C(F)(F)F (stereo not given) | -2.7 | 
CC(NC(=O)c1cc(C(C)C)[nH]n1)C(=O)Nc1ccccc1 (stereo not given) |  | 72.25% and 63.23% and 81.29%
CCCNC(=O)Cn1nc(C(C)C)c2cnn(C(C)(C)C)c2c1=O | -2.007 | 
CC(C)(C)c1cn2nc(N3CCCC(Cn4cncn4)C3)sc2n1 (stereo not given) |  | 61.38% and 60.13% and 50.37%
Cc1ncccc1NC(=O)[C@@H]1CCO[C@@H]2CCN(c3ccncn3)C[C@H]21 | 1.798 | 
CC/N=c1\nc(NCC)nc2n1C(O)(Nc1cccc(C)c1C)CS2 (stereo not given) |  | -13.62% and 2.28%
Cc1ccccc1-n1c(C)cc(C(=O)N2CCn3c(C)nnc3C2)c1C |  | -10.25% and 8.528% and -8.016%
CN(C)C(=O)NCC1CC2(CO1)CN(c1nncs1)C2 (stereo not given) | 9.107 | 
Cn1cnc(S(=O)(=O)NCCCN2CCCCCC2=O)c1Cl | -2.417 | 
CN(C)C(=O)CN1CCC2(CC1)CC(=O)c1ccc3ccccc3c1O2 |  | 28.41% and 58.1% and 56.14%
COCCC(=O)N[C@H]1CN(c2nc(C)c3c(n2)CCCC3)C[C@@H]1C1CC1 |  | 37.56% and 25.17%
O=C(c1cccnn1)N1C[C@@H]2CC[C@H](Oc3cccc(F)c3)[C@@H]2C1 | -11.48 | 
O=C(Cn1cnc2cc3c(cc21)OCCCO3)NC1CCCCC1 |  | 58.19% and 56.08% and 47.01%
O=C(Nc1ccc(N2CCCC2)nc1)N1CCc2ccccc2C1 |  | 79.37% and 82.46% and 84.57%

Structure (SMILES) | Percent Effect [%] | Percent Effect (10 mM as filed; unlikely as a test dose)
N#Cc1ccc(NCCC(=O)N2CCCc3ccccc32)nc1 | -11.08 | 
Cc1cc(C(F)(F)F)n2nc(C3CCN(S(C)(=O)=O)CC3)cc2n1 |  | -9.274% and -13.96% and -8.495%
CCn1cc(NC(=O)NCCc2ccc3c(c2)OCCO3)cn1 | -0.8103 | 
CC(C)(C)n1ncc2c(=O)n(CC(=O)NCc3ccccc3Cl)cnc21 |  | 89.9% and 78.88%
CCOCC1CN(C(=O)c2ccncn2)Cc2cnn(CC)c21.O=C(O)C(F)(F)F (stereo not given) | -5.589 | 
Cc1nccn1C1CCCN(C(=O)CCCNc2ncccn2)C1 (stereo not given) | 3.922 | 
COc1ccc2cc(C(=O)N3CCCC(n4ccnc4C)C3)[nH]c2c1 (stereo not given) | -4.765 | 
CN1CCc2nc3cc(C(=O)NCc4cccs4)ccc3c(=O)n2CC1 | 0.8687 | 
Cl.Cl.NCC(=O)N1CCCC(c2ccnc(Nc3cnccn3)n2)C1 (stereo not given) | 10.19 | 
CCc1ocnc1C(=O)N1CCCC1c1noc(C(C)C)n1 (stereo not given) | -5.615 | 
CCn1ncc2c1CCCC2NCc1ccc2c(c1)CCO2 (stereo not given) |  | 59.7% and 48.65% and 59.52%
c1cnn(CC2CN(c3ncnc4[nH]ccc34)CCO2)c1 (stereo not given) | -8.614 | 
CN(C)c1nc2c(c(N3CCc4ccccc4C3)n1)CCNC2 | 6.667 | 
NC(=O)c1nc2c(s1)CCN(C(=O)Nc1ccccc1)CC2 | 13.34 | 
COc1ccc2c(c1)C(=O)NC1(CC2)CCN(Cc2ccncc2)C1 (stereo not given) | 11.06 | 
CN(C)CC(=O)N1CCC2(CC1)COc1ccccc1S(=O)(=O)N(C)C2 | -1.316 | 
CC(Cn1ccnc1)NC(=O)C1(c2ccc(F)cc2)CCCC1 (stereo not given) | 23.02 | 
CC(=O)N1CCN(C(=O)Nc2cnc3c(cnn3C(C)C)c2)CC1 | 25.32 | 
c1ccc2oc(CN3CCCC3c3noc(C4CC4)n3)nc2c1 (stereo not given) | 8.668 | 
Cc1noc(C)c1C(=O)NCc1cccnc1N(C)C | 5.354 | 
CC(C(=O)N1CCN(Cc2ccc3c(c2)OCO3)CC1)n1ccnc1 (stereo not given) | 3.608 | 
FC1(F)CCN(Cc2ccncc2)CC12CCN(c1cnccn1)C2.O=C(O)C(F)(F)F.O=C(O)C(F)(F)F.O=C(O)C(F)(F)F (stereo not given) | 22.83 | 
COc1ccc(C(CO)NC(=O)Nc2cccc(C(C)=O)c2)cc1 (stereo not given) |  | 15.43% and 22.65%

Structure (SMILES) | Percent Effect [%] | Percent Effect (10 mM as filed; unlikely as a test dose)
COCCOCC(=O)Nc1ccc(C)cc1F | -13.64 | 
Cc1ccnc(NC(=O)c2cnc(C3CCCNC3)cn2)c1 (stereo not given) |  | 70.96% and 81.72% and 59.47%
CCc1nc(CN2CCCC(N(C)Cc3cnn(C)c3)C2)no1 (stereo not given) | -6.257 | 
Cc1nn(C)cc1C(=O)N1CCC(C(=O)c2nc3ccccc3s2)CC1 | 4.427 | 
Cc1ccc(CC(=O)N2CCN(c3nccs3)CC2)s1 | 2.447 | 
CCn1cc(NC(=O)NCCN2CCCc3ccccc32)cn1 | -384.2 | 
O=C(CN1CCCS1(=O)=O)Nc1ccc(OC2CCCC2)cc1 | -4.929 | 
Cc1ccc(CN2C[C@@H]3COC[C@H](C(=O)N4CCCCO4)[C@@H]3C2)o1.O=C(O)C(F)(F)F |  | -11.42% and -12.39% and -13.97%
O=C1NCCN2CCN(C(=O)Nc3ccc(-c4ccccc4)cc3)CC12 (stereo not given) |  | -23.97% and -24.61%
CC(=O)Nc1nc(C(=O)N2CCCC(n3cncn3)C2)cs1 (stereo not given) |  | 82.11% and 81.18% and 79.89%
CC(C)n1nc2c(cc1=O)CN(c1nc3ccccc3s1)CC2 |  | 66.67% and 52.43% and 41.91%
Cc1cnn(CCC(=O)NS(=O)(=O)N2CCc3ccccc32)c1 |  | -13.26% and -21.53% and -23.4%
O=S(=O)(C1CC1)N1CCC2(COCc3cnc(-c4cccnc4)nc32)C1 (stereo not given) | 9.968 | 
O=C(O)CCNC(=O)N1CCc2c([nH]c3ccc(Cl)cc23)C1 |  | -34.22% and -28.29%
CN(C)c1ncc(-c2ccc(C(N)=O)cc2)c(C2CNCCO2)n1 (stereo not given) | -5.327 | 
Cl.NC[C@H]1CC[C@H](c2c(C(N)=O)sc3ccccc32)CC1 | -7.353 | 
Cc1ccc(Sc2ccc(N3CCCC(C(=O)O)C3)nn2)cc1 (stereo not given) |  | 24.7% and 21.38%
CCSCCNC(=O)c1cnc(-c2ccccc2)nc1O | 2.095 | 
Cc1ccc(NC2CCN(C(=O)c3cnn(C(C)(C)C)c3)CC2)nn1 | -0.1023 | 
CC(=O)Nc1nc(C(=O)NCc2ccc(N3CCOC(C)C3)nc2)cs1 (stereo not given) | 13.32 | 
CCn1cc(NC(=O)Nc2ccc3c(c2)OCCO3)cn1 |  | 64.15% and 57.73% and 68.6%
CNc1cc(C)nc(C2CN(Cc3ccc(Cl)cn3)CCO2)c1 (stereo not given) | 20.7 | 
CC(=O)Nc1ncc(S(=O)(=O)Nc2ccc3c(c2)OCCO3)s1 |  | 98.04% and 98.83%

Structure (SMILES) | Percent Effect [%] | Percent Effect (10 mM as filed; unlikely as a test dose)
CN1C[C@@H](C(=O)N2CCOCC2)[C@@]2(CCc3ccccc3C(=O)N2)C1 | -1.963 | 
CCc1cc(O)nc(C2CCCN2C(=O)c2cc(CC)on2)n1 (stereo not given) | 0.3331 | 
CSc1nccc(N2CCC(NCc3ccc4c(c3)OCO4)CC2)n1 | 4.585 | 
COc1ccc(-c2cc(C3CCCNC3)ccn2)cc1.Cl (stereo not given) | 3.809 | 
CC(C)c1ncc2c(n1)CN(Cc1nc(-c3ccsc3)no1)CC2 | 18.76 | 
Cc1cccnc1C(Cc1ccsc1)NCc1cnc(N(C)C)nc1 (stereo not given) | -1.422 | 
CCOc1ccc(C(=O)N2CCCC2c2cnn(C)c2)cn1 (stereo not given) | 2.866 | 
CNC(=O)c1cn[nH]c1C1CCCN1C(=O)c1cccnc1 (stereo not given) | 6.523 | 
O=C(Nc1ccccc1F)c1nn(C2CCS(=O)(=O)C2)c2c1CCCC2 (stereo not given) |  | 38.15% and 35.56%
Cc1noc(C)c1CC(=O)N[C@@H]1CC[C@@H](Oc2ccccc2)[C@@H]1O | 3.978 | 
CN1C(=O)CCCC12CCCN(C(=O)c1ccoc1)C2 (stereo not given) | 8.123 | 
CCN(C(=O)c1cnc(-c2ccc3c(c2)OCO3)s1)C1CC1 |  | -15.93% and -34.81%
Cc1ccc(CN(CCN(C)C)Cc2ccnn2C2CCCCO2)o1.O=C(O)CC(O)(CC(=O)O)C(=O)O (stereo not given) | -4.714 | 
CCCNCc1ccc(OCc2ccc3c(c2)OCCO3)cc1.Cl |  | -30.54% and -21.42%
CC(C)C(=O)N(C)CC(=O)Nc1ccc(Br)cn1 | 14 | 
Cc1cnccc1-n1nc(C(C)C)nc1CS(C)(=O)=O |  | 82.57% and 75%
CN(C)C(=O)CCNC(=O)Nc1sc2ccccc2c1Cl |  | 44.04% and 58.57% and 53.39%
Cl.Cl.O=C([C@H]1CCCN1)N1CC2(CCNCC2)c2cc(Cl)ccc21 | 12.41 | 
Cc1cc(C)n(CC2CCCN2C(=O)CCc2ccncc2)n1 (stereo not given) | 1.423 | 
CC(=O)N[C@H]1CCO[C@@H](c2cccc(NC(=O)C(C)(C)C)c2)C1 |  | 12.38% and 11.09% and 3.549%
Cn1ncc(NCc2cccc(F)c2)c(Cl)c1=O | 2.958 | 
